Shown are actives, neighbours in structure and some others; about 1.6% of the full set was active somewhere.
Efflux pump inh – blocks antifungal efflux pumps in multiplex yeast assay. S. cerevisiae Candida pump triplex, Nile Red efflux. inhibition, % at 10 µM. actives 0.44% (n = 330,000). AID 485275;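 active = plate passing quality check with inhibition over a set limit, or well fluorescence over plate mean plus 4 SD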;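 also: Nile Red retained in pooled yeast measured as flow cytometry median fluorescence; 0% = buffer negative control and 100% = Enniatin B positive control; higher means more Nile Red kept so more efflux inhibition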
ATG4B inhibitor – ATG4B (human) cysteine protease inhibition; inhibition, % at 8.33 µM; AID 504462; Q9Y4P1; ATG4B cleavage of LC3-PLA2, NBD-HPC fluorescence, 1 h; actives 0.51% (n = 340,000); in the data active = inhibition above about 40%
Target sequence (Q9Y4P1 whole entry, looked up): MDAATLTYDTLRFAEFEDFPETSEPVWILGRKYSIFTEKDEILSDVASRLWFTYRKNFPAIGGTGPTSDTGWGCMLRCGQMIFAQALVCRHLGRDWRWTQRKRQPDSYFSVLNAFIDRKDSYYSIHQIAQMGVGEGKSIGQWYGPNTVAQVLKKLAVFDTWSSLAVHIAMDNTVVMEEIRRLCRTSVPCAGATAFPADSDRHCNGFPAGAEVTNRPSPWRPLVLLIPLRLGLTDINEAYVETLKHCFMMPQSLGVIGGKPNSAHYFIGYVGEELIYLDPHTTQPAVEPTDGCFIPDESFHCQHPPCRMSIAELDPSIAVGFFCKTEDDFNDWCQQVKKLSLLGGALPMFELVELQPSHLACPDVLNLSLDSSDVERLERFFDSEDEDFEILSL
GRK2 inh – inhibitors of human GRK2 displacing RNA aptamer; actives 0.59% (n = 330,000); inhibition of aptamer binding, % at 10 µM; AID 488847; bead flow cytometry, FAM-aptamer displacement from GRK2; P25098;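 active = inhibition of aptamer binding above 40%, roughly 3 SD of noise, on plates passing a quality check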;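 also: median bead fluorescence of bound FAM aptamer so fluorescent compounds give negative values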
CR mimetic SO – caloric restriction mimetics inhibiting age-related superoxide in yeast | S. cerevisiae aged cells, superoxide DHE fluorescence; stronger effect = lower value | superoxide response (% of plate mean), % at 10 µM | actives 0.18% (n = 330,000);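 active = superoxide response under a set limit, about three screen SD below normal, cut at about 65% in these data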;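 also: yeast aged for seven days with compound at 30 °C before DHE staining; 100% = average MFI of all compound-treated wells on the plate with controls excluded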
GRK2 CP1 – confirmation of human GRK2 inhibitors displacing RNA aptamer; shares compounds with GRK2 inh; bead-bound GRK2, FAM-aptamer displacement, flow cytometry; aptamer displacement, % at 10 µM; actives 4% (n = 2,000);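 active = aptamer displacement above 40%, near three times the noise of non-fluorescent compounds, on plates passing quality checks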;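 also: negative values mostly reflect intrinsic compound fluorescence rather than true enhancement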
FAM quench CP1 – quenches fluorescent RNA aptamer, GRK2 hit artifact | shares compounds with GRK2 inh | Carboxyfluorescein RNA aptamer on beads, flow cytometry quenching; stronger effect = lower value | fluorescence response (% of DMSO), % at 10 µM | 2,000 tested, under 10 active;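 active = compounds that quench the bead-bound fluorescent RNA probe, cutting fluorescence to under half of the solvent control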;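 also: counterscreen run without GRK2 so only probe quenching by compound is measured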
GRK2 CP2 – human GRK2 inhibition confirmation, cherry pick 2. shares compounds with GRK2 inh. bead-bound GRK2, FAM-aptamer displacement, flow cytometry. inhibition of aptamer binding, % at 10 µM. 360 tested, under 10 active;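 active = inhibition of aptamer binding above 40%, about triple the noise seen with nonglowing compounds, on plates passing quality control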;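 also: negative values mostly come from compounds that fluoresce themselves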
FAM quench CP2 – quenches fluorescent RNA aptamer, GRK2 hit artifact | shares compounds with GRK2 inh | carboxyfluorescein RNA aptamer beads, flow cytometry quenching; stronger effect = lower value | 360 tested, under 10 active | fluorescence response vs DMSO, % at 10 µM;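 active = response vs DMSO under 50%, meaning signal dropped by over half, treated as fluorescence quencher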;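 also: labelled aptamer on streptavidin beads without GRK2 as a quench counter-screen; 100% = bead fluorescence of DMSO wells and lower means quenching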
Starred values were filed as active, the others as inactive; i = inactive; nt = no result given.

SMILES	Efflux pump inh	ATG4B inhibitor	GRK2 inh	CR mimetic SO	GRK2 CP1	FAM quench CP1	others
COc1cccc(CC2(CO)CCCN(Cc3cn[nH]c3-c3cc(C)ccc3C)C2)c1 (configuration not stated)	0	-11	0	102	3	97
Cc1nn(CCCC(=O)NCc2ccc(F)cc2)c(C)c1[N+](=O)[O-]	0	12	0	115	nt	nt
CC(=O)c1ccc(-n2c(-c3cc(-c4ccco4)[nH]n3)n[nH]c2=S)cc1	0	-7	6	98	nt	nt
CNC(=O)c1c(NC(=O)CCS(=O)(=O)c2ccc(C)cc2)sc2c1CCN(C(=O)OC)C2	0	0	0	90	nt	nt	GRK2 CP2=12;FAM quench CP2=98
O=C(CNCc1ccc(Cl)cc1)N1CCc2ccccc2C1	0	-3	28	95	nt	nt
CCN(CC)C(=O)c1cccc2nc3ccccc3nc12	0	2	1	81	nt	nt
O=C(Nc1ccc(Cl)c(S(=O)(=O)N2CCOCC2)c1)C1CCCC1	0	0	0	91	nt	nt
CCN=C1S/C(=C\c2ccc(-c3cccc(C(=O)O)c3)o2)C(=O)N1CC	0	6	34	135	5	83
COc1cc(NC(=O)Nc2cccc(C(C)=O)c2)cc(OC)c1OC	0	1	0	88	nt	nt
O=C(COC(=O)COc1cccc(Br)c1)Nc1c(Cl)cccc1Cl	0	4	0	114	nt	nt
CCOc1ccc(NC(=O)CC2C(=O)N(CC)C(=S)N2CCNC(C)=O)cc1 (configuration not stated)	0	-1	70*	113	nt	nt	GRK2 CP2=11;FAM quench CP2=100
COc1ccc(C2/C(=C(/O)c3cnn(-c4ccccc4)c3C)C(=O)C(=O)N2CCN(C)C)cc1OC (configuration not stated)	nt	-6	nt	nt	nt	nt
Nc1nc(Cl)c(N)c(NCC2(CO)CC(CCc3ccccc3)C2)n1 (configuration not stated)	nt	0	nt	nt	nt	nt
CCc1nc(N2CCCCC2C(=O)O)c2oc3ccccc3c2n1 (configuration not stated)	0	-9	0	99	nt	nt
CCN(CC(=O)Nc1ccc(OC)cc1)C(=O)COc1cccc2c1OC(C)(C)C2	0	-1	0	97	nt	nt
N#C/C(=C\c1ccc(O)c(O)c1)C(=O)c1ccc(O)c(O)c1	0	-6	54*	111	2	102
CSc1ccccc1C(=O)Nc1cc(C)cc(C)c1	0	-2	2	86	nt	nt
O=C(CCn1cccn1)Nc1ccc(-c2ccno2)cc1	0	-8	3	90	nt	nt
CC(C)(C)c1ccc(SCCc2cccnc2)cc1	0	5	0	85	nt	nt
O=C(COc1cccc(C(F)(F)F)c1)NCC(c1ccco1)N1CCCCC1 (configuration not stated)	0	-1	2	101	nt	nt
CN(CC(=O)Nc1ccc(F)cc1)C(=O)c1cc(-c2ccco2)nc2ccccc12	0	5	8	103	nt	nt
CN(C)S(=O)(=O)N1CCN(c2ccccc2)CC1	0	-6	0	91	nt	nt
C[C@H](O)[C@@H]1C(=O)N2CCc3ccc(N4CCOCC4)cc3[C@@H]2C[C@@H]1N(C)C(=O)Nc1ccccc1	nt	12	nt	nt	nt	nt
COC(=O)c1ccc(OC(=O)/C=C/c2ccco2)cc1	0	-9	5	95	nt	nt
COc1cccc(CC2(CO)CCN(Cc3cnc(N4CCOCC4)s3)CC2)c1	0	1	7	110	nt	nt
SMILES	Efflux pump inh	ATG4B inhibitor	GRK2 inh	CR mimetic SO	GRK2 CP1	FAM quench CP1	others
COc1cc(OC)cc(C(=O)N2CCN(C(=O)c3cccs3)CC2)c1	0	-6	3	102	nt	nt
O=C(O)CCC(=O)NC1CCCCCCC1	0	-6	65*	92	0	104
COC(=O)c1noc(C)c1-c1ccnn1C(=O)c1ccc(C)cc1	0	-2	97*	98	0	46*
CN(C)C(=O)CN(c1ccc2c(c1)OCO2)S(C)(=O)=O	0	1	47*	133	4	103
CCc1cccc(C)c1NC(=O)CC1Oc2ccc(C)cc2NC1=O (configuration not stated)	0	7	49*	100	nt	nt	GRK2 CP2=0;FAM quench CP2=101
COC(=O)c1cc2c(ccn2-c2ccc(F)cc2)n1C(C)C	0	-9	67*	93	1	96
CC1CCN(S(=O)(=O)c2ccc(S(=O)(=O)N3CCCC3)cc2)CC1	0	-1	1	74	nt	nt
Cc1ccc(-n2ncc3c(SCC(=O)NNC(=O)C(C)C)ncnc32)cc1	0	-8	97*	96	-1	100
COc1cc(C)c(NC(=O)COc2cccc3c2OC(C)(C)C3)cc1OC	0	2	41*	104	nt	nt	GRK2 CP2=21;FAM quench CP2=99
COc1cc(NC(=O)C2CCCO2)c(C(=O)O)cc1OC (configuration not stated)	0	4	38	111	0	99
CCCN(CC(=O)Nc1ccccc1C)C(=O)C1CC(=O)N(c2cccc(C)c2C)C1 (configuration not stated)	0	-2	4	107	1	98
COc1ccccc1N1CCN(C(=O)C(C)CS(=O)(=O)c2ccc3c(c2)NC(=O)CS3)CC1 (configuration not stated)	0	3	54*	88	nt	nt	GRK2 CP2=i;FAM quench CP2=104
Cc1ccc2oc(=O)c3cnn(CC(=O)NCCc4ccsc4)c3c2c1	0	-26	61*	102	5	102
CCC(O)(C#CCN1CCCCC1)CC	0	12	0	102	nt	nt
CCOc1ccccc1OCCCC(=O)OCC(=O)Nc1cccc(Cl)c1	0	3	81*	86	-1	102
CC(=O)Nc1ccccc1OCC(=O)NC(C)c1ccc(F)cc1 (configuration not stated)	0	0	0	86	nt	nt
CCOC(=O)Cn1cc(Cl)c(=O)c(Cl)c1	0	-14	85*	100	-3	102
COc1ccc(N2CCN(C(=O)CCCOc3cc(=O)n(C)c4ccccc34)CC2)cc1	0	-13	56*	106	-1	99
Cn1c(=O)n(CCc2ccccc2)c(=O)c2c1ncn2Cc1ccccc1	0	-2	74*	102	-2	100
COc1ccc(NC(=O)CN(C)C(=O)c2oc3ccccc3c2C)cc1	0	-10	3	92	nt	nt
Cc1ccc(-n2ncc(C(=O)O)c2C2CCN(C(=O)OC(C)(C)C)CC2)cc1	0	-4	43*	91	-4	102

Source: PubChem
